In PubChem BioAssay AID493123 (National Center for Advancing Translational Sciences (NCATS), 2011):
Activity calls are given as the source filed them. The rule behind the calls is not given here.

Assay: Concentration response confirmation assay for small molecule inhibitors of Shiga toxin
Settings: cell-based concentration response; series mostly up to 76.6 µM

| SMILES | outcome |
| --- | --- |
| CCN1C(=O)/C(=C/c2ccc(OC)c(OC)c2)N=C1SCC(=O)NCc1ccco1 | inactive |
| Cc1cccc(NC(=O)CCN2C(=O)c3ccccc3S2(=O)=O)c1C | inactive |
| C=CCNC(=O)c1ccc(C)c(Br)c1 | inactive |
| COc1ccc(C(C)(C)C)cc1NC(=O)c1ccc2c(c1)SC1=NS(=O)(=O)CCN12 | inactive |
| O=C(CC(c1ccccc1)c1cc(Cl)ccc1O)N1CCCC1 (stereo not drawn) | inactive |
| CN(C)S(=O)(=O)c1ccc(C(=O)Nc2ccc(CN3CCCC3)cc2)cc1 | inactive |
| CC1CCC/C=C/C2CC(O)CC2C(O)/C=C/C(=O)O1 (stereo not drawn) | inactive |
| CCn1c2ccccc2c2cc(NC(=O)c3cccc([N+](=O)[O-])c3)ccc21 | inactive |
